Screening results from PubChem.
Pf Dd2 inh – inhibitors of Plasmodium falciparum Dd2 growth | P. falciparum Dd2 growth, SYBR Green, 72 h | Potency, µM (doses to about 28.9 µM), for inactives: top-dose activity, negative = inhibition, most hits filed as inhibitors | actives 4.3% (n = 120,000); active means well fitted inhibition curve with a large enough effect;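 further: plate controls were DMSO vehicle for no effect and reference drug for full effect; nearly all actives have a fitted effect of over 65% in size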
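Infected erythrocytes (Dd2, 0.3% parasitemia, 2.5% hematocrit final) are added to compound in RPMI-1640/Albumax II medium, grown 72 h at 37C in low oxygen, then lysed with saponin/Triton-X containing SYBR Green and read by fluorescence.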
* = called active by the depositor; [ ] = another dose, or the depositor's remark. Many of the other results were omitted from the sample, so hits are more common in it than they were. Potency means the concentration at half of the fitted maximal effect.

Screening Cn1c(CNC(=O)CCc2ccnc(N3CCCC3)c2)nc2ccccc21 returned Pf Dd2 inh -16%.
Screening COc1ccccc1CN1Cc2cc(NC(=O)c3ccc4c(c3)OCO4)ccc2OC(C)C1=O (configuration not stated) returned Pf Dd2 inh 4µM*.
`Cc1ccc(Cn2c(=O)n(CC3CCC(C(=O)N4CCC(C)CC4)CC3)c(=O)c3sccc32)cc1` (configuration not stated) gave Pf Dd2 inh -24%.
`O=C1NC2(CCCN(C(=O)c3ccccc3)C2)Oc2ccccc21` (configuration not stated) gave Pf Dd2 inh inactive.
For Cc1ccc(-c2nc3c(c(SCC(=O)Nc4ccccc4Cl)n2)Cc2c(CO)cnc(C)c2O3)cc1 the results were Pf Dd2 inh 19%.
For O=S(=O)(c1cccnc1)N1CCc2onc(-c3cccc4ccccc34)c2C1 the results were Pf Dd2 inh -17%.
Cc1noc2c(NC(C)C)cc(-c3cccc(C(F)(F)F)c3)nc12 was read as Pf Dd2 inh -4%[44.1 µM].
`Cc1noc(C)c1C(=O)N1CCN(c2ccc(Cl)nn2)C(=O)C1` gave Pf Dd2 inh 34%.
For O=C(NCCc1ccccc1)C1CCCN(C2CCN(Cc3ccncc3)CC2)C1 (configuration not stated) the results were Pf Dd2 inh 10µM*.
COc1ccc(N2C(=O)CCSC23C(=O)N(Cc2ccc(F)cc2)c2ccccc23)cc1 (configuration not stated) was read as Pf Dd2 inh -13%.
For CC1=C(c2ccc(Cl)cc2)S(=O)(=O)N=C1N1CCC(C(=O)NCCc2ccco2)CC1 the results were Pf Dd2 inh 22%.
Screening Cc1ccc(C)c(C(=O)N2CCN(C(=O)c3nnn4c3COC(c3ccc(Cl)cc3)C4)CC2)c1 (configuration not stated) returned Pf Dd2 inh inactive.
CCCCCNc1ncnc2c1CN(c1ccc(OC)cc1)C(=O)CN2C was read as Pf Dd2 inh 14%.
For c1ccc(-c2cnc3n2C[C@H](CNCc2nccs2)OC3)cc1 the results were Pf Dd2 inh inactive.
Screening COc1ccc(CN2CC3(CCN(C(=O)Cc4cccc(OC)c4)CC3)C2=O)cc1 returned Pf Dd2 inh -23%.
For COc1cccc(-c2cc(C(=O)Nc3cc(OC)c(OC)c(OC)c3)on2)c1 the results were Pf Dd2 inh -13%[0.594 µM].
For N#Cc1ccc(CN2CC[C@H](c3nnc(Cc4ccccc4)o3)C2)cc1 the results were Pf Dd2 inh inactive.
O=C(NCC1CC1)c1cccc(OC2CN(Cc3cccc(F)c3F)C2)c1 was read as Pf Dd2 inh -21%.
`CC(C)N1C(=O)C2(CCCC2)C1C(=O)N1CCC(N2CCCCC2)CC1` (configuration not stated) gave Pf Dd2 inh -24%.
For COc1ccccc1OC1CCN(Cc2cc3n(n2)CCNC3)CC1 the results were Pf Dd2 inh -16%.
Screening Cc1cc2ncc(C(=O)NC3CC3)cn2n1 returned Pf Dd2 inh 11%[44.1 µM].
For CC1=C[C@@H](CN)[C@H](C(C)C)C[C@H]1Cc1nc2ccc(C)cc2[nH]1 the results were Pf Dd2 inh 10µM*.
`O=C(NCCc1ccccc1)c1ccc2c(c1)N(Cc1c(F)cccc1Cl)C(=O)CS2` gave Pf Dd2 inh inactive.
CCOc1ccccc1NC(=O)N1CCCn2nc(C)cc21 was read as Pf Dd2 inh inactive[5.79 µM].
COC(=O)[C@@H]1Cc2c([nH]c3ccccc23)[C@H]2C[C@@H](NC[C@H]3CCCO3)C[C@@H](c3ccccc3F)N21 was read as Pf Dd2 inh -9%.
For CCC(Cc1ccccc1)NC(=O)Cn1ncc2c3ccccc3n(Cc3ccc(F)cc3)c2c1=O (configuration not stated) the results were Pf Dd2 inh -5%.
`O=C(c1cccc(CC2CCNCC2)c1)N1CCOCC(O)C1` (configuration not stated) gave Pf Dd2 inh 4%.
For NC(=O)C1CCN(C(=O)[C@H]2C[C@@H](O)[C@H](O)[C@@H]3N=C(Nc4cccc(C(F)(F)F)c4)S[C@@H]32)CC1 the results were Pf Dd2 inh inactive.
For CCOc1ccc2c(n1)CCN(C(=O)Cc1ccc(F)cc1)C2 the results were Pf Dd2 inh -17%.
`COc1ccc(CNC(=O)COc2ccc(NC(=O)C3CC3)cn2)cc1` gave Pf Dd2 inh -9%.
COCC(=O)N[C@@H]1CN(S(C)(=O)=O)CC[C@@H]1c1nc(C)no1 was read as Pf Dd2 inh inactive[5.79 µM].
COc1ccc(Cl)cc1C(=O)NCc1nnc2c(-c3nc(C(C)C)no3)cccn12 was read as Pf Dd2 inh 1.8µM*.
Screening O=C(Nc1ccc2c(c1)OCCO2)N1CCCC(CN2CCOCC2)CC1 (configuration not stated) returned Pf Dd2 inh -9%.
O=C1CCN(C(=O)Cc2cccc(F)c2)CCCOCCN1 was read as Pf Dd2 inh -5%.
For O=C(Cc1ccccc1)N1CCC[C@H]1c1nc(-c2ccccc2)no1 the results were Pf Dd2 inh 10µM*.
For CC(C)C(=O)N1CCCC(c2noc(COc3ccccc3F)n2)C1 (configuration not stated) the results were Pf Dd2 inh 5%.
`COc1cc(Cl)ccc1C(=O)N1CCN(C(=O)c2nnn3c2COC(c2ccccc2)C3)CC1` (configuration not stated) gave Pf Dd2 inh inactive.
`CN(CCc1noc(C2CN(Cc3cc(Cl)ccc3F)C2)n1)S(C)(=O)=O` gave Pf Dd2 inh -19%.
Screening COc1ccc(N2CC3CCC(C2)N3Cc2ccc(-c3ccccc3)cc2)cc1 returned Pf Dd2 inh 9%.
`Cc1ccc(CNC(=O)CCCCn2c(=O)c3ccccc3n(Cc3ccc(C)cc3)c2=O)cc1` gave Pf Dd2 inh inactive.
For Cc1cc(N2CCC(C)CC2)nc2ccc(NC(=O)Cc3ccccc3Br)cc12 the results were Pf Dd2 inh -19%.
`O=C1[C@@H]2C[C@@H](CN2Cc2ccc3c(c2)OCO3)Oc2ccccc2N1CC1CC1` gave Pf Dd2 inh 13µM*.
O=C(CCCc1nc2ccccc2[nH]1)N1CCc2c(nc3cc(-c4ccccc4)[nH]n3c2=O)C1 was read as Pf Dd2 inh 25%[5.79 µM].
For Cc1cccc(C)c1Nc1sc(C(=O)c2ccccc2)c(N)c1S(=O)(=O)c1ccccc1 the results were Pf Dd2 inh inactive.
Screening CC1=C[C@@H](CN2CCN(c3cnccn3)CC2)[C@H](C(C)C)C[C@H]1Cc1nnc(-c2ccc([N+](=O)[O-])cc2)o1 returned Pf Dd2 inh inactive.
`COc1cccc(NC(=O)NC[C@@H]2C=C(C)[C@H](CC(=O)N3CCN(c4ccccn4)CC3)C[C@H]2C(C)C)c1` gave Pf Dd2 inh 13µM*.
CCN(CC)CCNC(=O)c1ccc(-n2c(-c3ccccc3)cc3c2CCCC3)cc1 was read as Pf Dd2 inh 7.9µM*.
For O=C(c1c[nH]c2ccccc12)N1CCC2(CC1)CN(c1ccncn1)CC2CO (configuration not stated) the results were Pf Dd2 inh 5.6µM*.
`CCOC(=O)c1c(C)sc(-c2c(-c3ccc4c(c3)OCCO4)[nH]c3c2c(=O)n(C)c(=O)n3C)c1O` gave Pf Dd2 inh 8.9µM*.
COCCNC(=O)c1cc(C2CC2)nc2onc(C3CCNC3)c12 (configuration not stated) was read as Pf Dd2 inh 3%.
